Hits are enriched below; roughly 19% of the tested compounds scored in any of these assays.
HT1080NT lethal – kills 2HG-producing HT-1080-NT fibrosarcoma cells; 360,000 compounds, 1.6% hits; HT-1080-NT fibrosarcoma viability, CellTiter-Glo ATP luminescence, 48 h; Potency, µM (series often up to 46.1 µM), without a hit: top-dose activity, negative = less viability, hits mostly cytotoxic;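 further: NT is the 2HG producing partner of a matched IDH1 knockdown line; potency means the concentration at half of the fitted maximal effect; 0% = DMSO-treated cells and -100% = media-only wells without cells; nearly all actives have a fitted effect of over 55% in size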
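Compounds were tested in concentration-response format on HT-1080-NT cells for 48 hours at 37 degrees C. Cell viability came from CellTiter-Glo luminescence; curves were classified by r2, response magnitude and activity.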
ELG1 DNA repair – blocks ELG1-dependent DNA repair in HEK293T cells. AID 504467. HEK293T ELG1-luciferase reporter, luminescence, 16 h; DNA damage induced by 5-fluorouridine. Potency, µM (highest dose often 46.1 µM), for the others: at the highest dose activity change, negative = inhibition, hits mostly inhibitors. 330,000 compounds, 2.3% hits; further: potency means the concentration at half of the fitted maximal effect; nearly all actives have a fitted effect of over 55% in size
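Reporter activity after DNA damage by 5-fluorouridine is monitored. Compound-treated cells incubate 16 hr at 37 °C, then ONE-Glo is added for 30 min before luminescence reading.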
IL1B secr inh – blocks inflammasome-driven IL-1 beta release; THP-1 LPS/ATP IL-1B secretion, AlphaLISA, 16 h; hits give low values; activity change, % at 57.5 µM; 360,000 compounds, 4.7% hits; AID 743279; in the data active means activity change below about -50%; inconclusive means mostly about -30% to -49%
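THP-1 cells pretreated 1 hr with compounds (up to 57.5 uM final), then stimulated with LPS (250 ng/mL final) plus ATP (1.25 mM final); secreted IL-1B measured by AlphaLISA after 16 hr, decreased signal indicating inhibition.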
HT1080 IDH1KD tx – HT-1080 IDH1 knockdown cell toxicity (counter line); 360,000 compounds, 2% hits; AID 686971; HT-1080 IDH1 knockdown viability, ATP luminescence, 48 h; Potency, µM (series often up to 46.1 µM), for the others: at the top dose activity, negative = toxicity, most hits filed as cytotoxic;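 further: potency means the concentration at half of the fitted maximal effect; 0% = DMSO wells and -100% = cell-free medium wells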
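IDH1KD HT-1080 cells, 750/well, RPMI + 5% FBS; compound pinned after 2 h settling; 48 h, 37 °C; CellTiter-Glo luminescence; % activity normalised to DMSO and no-cell wells; curves fitted, classed by r2 and efficacy.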
DT40 TDP1 CPT – growth inhibition of DT40 Tdp1-/-;hTDP1 cells with camptothecin (screen for TDP1 inhibitors) | Potency, µM (top dose mostly 46.2 µM), without a hit: top-dose activity change, negative = growth inhibition, usual class: inhibitors | 420,000 compounds, 12% hits | AID 686979 | chicken DT40 Tdp1-/-;hTDP1 cells + 20 nM CPT, ATP luminescence, 48 h; further: potency means the concentration at half of the fitted maximal effect; nearly all actives have a fitted effect of over 55% in size
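Cell growth measured by CellTiter-Glo luminescence after a minimum 48 h, 37 C compound exposure with 20 nM CPT in Tdp1-knockout DT40 cells stably expressing hTDP1, seeded 400/well; qHTS titration format.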
TDP1 cell noCPT – qHTS for Inhibitors of human tyrosyl-DNA phosphodiesterase 1 (TDP1): qHTS in cells in absence of CPT; DT40 Tdp1-/- hTDP1 cells, no CPT, ATP luminescence, 48 h; Potency, µM (top dose mostly 46.2 µM), for inactives: top-dose activity change, negative = growth inhibition, actives largely listed as inhibitors; 420,000 compounds, 15% hits; AID 686978, 2013; further: potency means the concentration at half of the fitted maximal effect; nearly all actives have a fitted effect of over 55% in size
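Chicken DT40 Tdp1-/- cells stably complemented with human TDP1 were seeded at 400 cells/well with DMSO in place of 20 nM camptothecin. After compound pinning, cells grew at least 48 hr at 37 °C; viability read by CellTiter-Glo luminescence.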
An asterisk follows results filed as active; [ ] = another dose, or the depositor's remark. Unless noted, the call rests on the fitted dose curve; in most records, active means well fitted curve in the direction sought with a large enough effect; inconclusive means small, poorly fitted or top-dose-only effect, or another doubt; inactive means no such curve, though single readings can be large; an effect the other way counts as inactive or inconclusive. Unless noted, on the % scale 0 is the no-effect control and ±100 the full control effect.

`Fc1ccc(Nc2ccnc(-c3ccccc3C(F)(F)F)n2)cc1` gave DT40 TDP1 CPT 12µM* and TDP1 cell noCPT inconclusive.
For O=C(Cn1cnc2ccccc2c1=O)c1ccc(OC(F)F)cc1 the results were HT1080NT lethal 3%, ELG1 DNA repair inconclusive, IL1B secr inh -1, HT1080 IDH1KD tx 3%, DT40 TDP1 CPT 6% and TDP1 cell noCPT -11%.
`c1ccc(CN2CCN(c3nc(-c4ccccc4)nc(-n4ccnc4)n3)CC2)cc1` gave HT1080NT lethal inconclusive, ELG1 DNA repair -30%, IL1B secr inh inconclusive, HT1080 IDH1KD tx inconclusive, DT40 TDP1 CPT 16µM* and TDP1 cell noCPT 18µM*.
Screening Cc1ccc(-n2nc(C)c3c(C)c(CCC(=O)Nc4ccc(CN5CCCC5)cc4)c(C)nc32)cc1 returned HT1080NT lethal -9%, ELG1 DNA repair 12%, IL1B secr inh -86*, HT1080 IDH1KD tx 15µM*, DT40 TDP1 CPT inconclusive and TDP1 cell noCPT 12µM*.
For COc1ccccc1Cc1c(-c2ccc(OC)c(OC)c2)nc2c3ccccc3ccn12 the results were HT1080NT lethal inconclusive, IL1B secr inh -21, HT1080 IDH1KD tx inconclusive, DT40 TDP1 CPT inconclusive and TDP1 cell noCPT 23µM*.
For COc1ccc(NC(=O)C2(c3cccs3)CCOCC2)cc1Cl the results were DT40 TDP1 CPT -29% and TDP1 cell noCPT inconclusive.
Screening COc1cccc(C(=O)COc2cccc(NC(=O)c3cccc([N+](=O)[O-])c3)c2)c1 returned HT1080NT lethal -18%, ELG1 DNA repair 13µM*, IL1B secr inh inconclusive, HT1080 IDH1KD tx -19%, DT40 TDP1 CPT inconclusive and TDP1 cell noCPT 16µM*.
Screening Cc1c(N=C2N=C(NC(=O)c3ccc(F)cc3)c3ccccc32)c(=O)n(-c2ccccc2)n1C returned HT1080NT lethal inconclusive, ELG1 DNA repair inconclusive, IL1B secr inh -8, HT1080 IDH1KD tx 25%, DT40 TDP1 CPT 16µM* and TDP1 cell noCPT 23µM*.
Screening COc1cc2c(NC3CCN(C)CC3)nc(N3CCCN(C)CC3)nc2cc1OCCCCC(N)=O returned HT1080NT lethal 23%, HT1080 IDH1KD tx 6%, DT40 TDP1 CPT 8% and TDP1 cell noCPT -12%.
OC[C@@H]1CN(Cc2cccc(C(F)(F)F)c2)C[C@H](n2cnc3c(NCc4ccco4)ncnc32)O1 was read as HT1080NT lethal -16%, IL1B secr inh 10, HT1080 IDH1KD tx -17%, DT40 TDP1 CPT 18µM* and TDP1 cell noCPT inconclusive.
`Nc1nonc1C(=O)NCCNCc1ccccc1OCc1ccccc1F` gave HT1080NT lethal inconclusive, ELG1 DNA repair inconclusive, IL1B secr inh -28, HT1080 IDH1KD tx inconclusive, DT40 TDP1 CPT inconclusive and TDP1 cell noCPT 21µM*.
COc1ccc(NC(=O)C#Cc2ccccc2)cc1 was read as HT1080NT lethal inconclusive, ELG1 DNA repair inconclusive, HT1080 IDH1KD tx inconclusive, DT40 TDP1 CPT 21µM* and TDP1 cell noCPT 10µM*.
Screening CCCCOC(=O)c1ccc(NC(=O)C(=O)NCc2ccco2)cc1 returned HT1080NT lethal 11%, ELG1 DNA repair 0%, IL1B secr inh 67, HT1080 IDH1KD tx -12%, DT40 TDP1 CPT 0% and TDP1 cell noCPT -24%.
For CCc1ccc(NC(=O)C2CCN(c3nc(-c4ccc(OC)cc4)no3)CC2)cc1 the results were DT40 TDP1 CPT 0% and TDP1 cell noCPT -4%.
COc1ccc(CN2CCN(Cc3cccc(Oc4ccccc4)c3)CC2)c(OC)c1OC was read as HT1080NT lethal inconclusive, ELG1 DNA repair -19%, IL1B secr inh -89*, HT1080 IDH1KD tx -16%, DT40 TDP1 CPT inconclusive and TDP1 cell noCPT inconclusive.
`Cc1cccc(CNc2ccnc(-c3ccc(N(C)C)cc3)n2)c1` gave DT40 TDP1 CPT -107% and TDP1 cell noCPT 12µM*.
COCCSc1nnc(NC(=O)CCS(=O)(=O)c2ccccc2)s1 was read as HT1080NT lethal inconclusive, ELG1 DNA repair 0%, IL1B secr inh -103*, HT1080 IDH1KD tx 23µM*, DT40 TDP1 CPT 7.3µM* and TDP1 cell noCPT 13µM*.
`COc1ccc(N2C(=O)CC(NC3CCCCNC3=O)C2=O)cc1` (centres undefined) gave HT1080NT lethal 43%, ELG1 DNA repair 0%, IL1B secr inh 0, HT1080 IDH1KD tx 22%, DT40 TDP1 CPT 0% and TDP1 cell noCPT -16%.
CCc1c(C)c2ccc(OC(C)C(=O)NC(Cc3c[nH]c4ccc(O)cc34)C(=O)O)c(C)c2oc1=O (centres undefined) was read as HT1080NT lethal 1%, ELG1 DNA repair 2%, IL1B secr inh 3, HT1080 IDH1KD tx 7%, DT40 TDP1 CPT -11% and TDP1 cell noCPT -20%.
CCN(CC)C(=O)CSc1nc2cc3c(cc2c(=O)n1Cc1ccc(C(=O)NCCc2ccc(OC)c(OC)c2)cc1)OCO3 was read as DT40 TDP1 CPT 13µM* and TDP1 cell noCPT 21µM*.
`CCN(Cc1ccccc1)C(c1ccc(Cl)cc1)c1nnnn1C(C)(C)C` (centres undefined) gave HT1080NT lethal -3%, ELG1 DNA repair -11%, IL1B secr inh 0, HT1080 IDH1KD tx 0%, DT40 TDP1 CPT 26µM* and TDP1 cell noCPT inconclusive.
`CC1(C(=O)NCc2ccccc2)CCC(=O)N1CC(F)(F)F` (centres undefined) gave HT1080NT lethal 14%, IL1B secr inh 14, HT1080 IDH1KD tx 10%, DT40 TDP1 CPT -2% and TDP1 cell noCPT 9%.
Screening COc1ccc(O)c(C(=O)CC(=O)c2cccnc2)c1 returned HT1080NT lethal 8%, IL1B secr inh -24, HT1080 IDH1KD tx 5%, DT40 TDP1 CPT inconclusive and TDP1 cell noCPT inconclusive.
`CC(C)CC(N)c1csc(Nc2ccccn2)n1` (centres undefined) gave HT1080NT lethal inconclusive, IL1B secr inh -50*, HT1080 IDH1KD tx inconclusive, DT40 TDP1 CPT 15µM* and TDP1 cell noCPT inconclusive.
For COc1ccccc1NC(=O)c1ccc(NC(=O)CSc2nc(N)cc(=O)[nH]2)cc1 the results were HT1080NT lethal 1%[9.24 µM], ELG1 DNA repair inconclusive, IL1B secr inh inconclusive, HT1080 IDH1KD tx -3%, DT40 TDP1 CPT -1% and TDP1 cell noCPT 19%.
N#CCCn1c(=O)c(-c2ccc(Cl)cc2)nc2cnc(N3CCNCC3)nc21 was read as DT40 TDP1 CPT 7.3µM* and TDP1 cell noCPT inconclusive.

Screens: PubChem BioAssay, National Center for Advancing Translational Sciences (NCATS)
